B1: ENSMUSG00000058297.30|Spock2|71:75;79:92;101:112;126:132;141:150;156:181 (ssRNA)
RNA: GGGAGUUCUACAGUCCGACGAUCGCUUCGAUAUCCGCAUGCUACAGGCAACUUAGCAAAUGGAUCCGGAAGUCAGUGCGGAGGACCCUGGCUCCAGUGGGGGAGGACUGGGGACACACGCUACACACAUACACACAUAUGAGAACACACACAUACAUGUGAGAUGUGACACACACAUGUGAGAACACACAUACUGAGAACACACACACACACACACACACACACAUGUGAGUCACCCAAAGGUCCCUAUGUUAUUGAUUUUCAAAUGCACACUUUCACACACAAGGAUACACUAACAGACCAACUCUUGCGGUCGCACUAGUGUGGAAUUCUCGGGUGUCAAGG
B2: ENSMUSG00000031028.17|Tub|206:210 (ssRNA)
RNA: GGGAGUUCUACAGUCCGACGAUCGCUUCGAUAUCCGCAUGCUACUCUGUCCAGCUUUGACAGCAAGCUGGCCUGCGAGUAGAGGCCCCCCACUGCCUUUAGGUGGCCCAGUCCGGAGUGGAGCUUGCCUGCCUGCCAAGACAGCCCUGCCUACCCUCUGUUCAUAGGCCCUCUAUGGGCUUUCUGGCCUUACCAACCAGAGACUGGCUGCUCUGCCUCUGCUGCUGAAGCAGGGGGGACAGCAAAUGGCAUACACAGGAGAAGAAUAUUUCUGUGCCCCAAGGUCAACACACAUGCCCAGUCCCUCUUGCGGUCGCACUAGUGUGGAAUUCUCGGGUGUCAAGG
B3: ENSMUSG00000031028.285|Tub (ssRNA)
RNA: GGGAGUUCUACAGUCCGACGAUCGCUUCGAUAUCCGCAUGCUAUGCAGGUAAGGAGGCUGGAUUGAUGUAAAUGGAAGUAGUACUUUAAGAAAGCUCUAGAUUUCCCAGGUUGGACACUCGACGAAAGGCACACCUGCUGCAGCAGGUUCUGACACACCUGAGCCAUACAUUGCCAUCAGAGAACCCUCAGCGAGGUAGCCUUUGUUUACAGUCUAGUUUCUAGAGGGCAGUAGGACUUCCAUGCUGGGGCUGGCCUAUCUCCUGAUGAAAGAUUACAGUGCCAUCUCCUUCCCAUAGUUCUGCUCUUGCGGUCGCACUAGUGUGGAAUUCUCGGGUGUCAAGG
B4: ENSMUSG00000061578.738|Ksr2 (ssRNA)
RNA: GGGAGUUCUACAGUCCGACGAUCGCUUCGAUAUCCGCAUGCUAUUGUCUAAGGCUGUGGGUUUUAAAUACCUGCUGCAGGCCUCCCAUCUCUGGCUCUUUGUUUCCACUCUGGCCCAAGUUUGAGUCUCCAUAUGGGCCCUUCCUGUCCUCAUGCCCUGCCUGUCUUCAUUCCACCCAUCCACCCUCCUAAGGAUUGGUCUUGUUCCGAGAGUGAUCCUGGUAACGCCAAGCCUCCCUCUGCCCCUGUGUUGGCUUCUGUGACGGACUACCACACACCAAGAGGUUUUUCACAGUGAAGAUGUCUCUUGCGGUCGCACUAGUGUGGAAUUCUCGGGUGUCAAGG
B5: ENSMUSG00000061578.1348|Ksr2 (ssRNA)
RNA: GGGAGUUCUACAGUCCGACGAUCGCUUCGAUAUCCGCAUGCUACUCUUCCUCCUGUCCCACAGCCCCCAGGUCAGAGCCAAGCGCAUCAUCUGCAGCACACAUGUCUGUCUCCACAGGCAAGCAACCUUGCCAAGGCAGGCCAGACAGGACAGCCCAGCUUCCCACUCCAGACAUGUUGUUCUUACAUCUCUGACCCAGUGAUCUUUCUAGGGGUCUGUCACAUGUCCCAACAGGUGGACAGCUCUCCAAGUCACCAACCUGAGGAAAAUAUCCCUCCUUGUAAAAAGGCUUUCUCUUUGUAACUCUUGCGGUCGCACUAGUGUGGAAUUCUCGGGUGUCAAGG
B6: ENSMUSG00000029028.239|Lrrc47 (ssRNA)
RNA: GGGAGUUCUACAGUCCGACGAUCGCUUCGAUAUCCGCAUGCUAGUGCGAGAGCCGUUAGCUGUCAGAACUAGUGAAGCUCCAGGCUCCUCGUGGCAGACCCUGGACAACGCUGGUAGCUGUUCUCCAUGAGACACGGCUGCUCACAGGUCCCUUUGAGUGGCUGUGGCAAGUACUCACCUACUAAGUGUUUAGGGUGGAGCUAUCCUGUGCUCACCCUGUCUCCCCCCAGUUCCUGCUGUUCCCUCCAGCCCAGCCCAGCCCAGGUGUGAGAUUCAUUGAGAUUUUUGAAACUGUUUUUACAGCUCUUGCGGUCGCACUAGUGUGGAAUUCUCGGGUGUCAAGG
B7: ENSMUSG00000029028.154|Lrrc47 (ssRNA)
RNA: GGGAGUUCUACAGUCCGACGAUCGCUUCGAUAUCCGCAUGCUAGCUUGUUUCCAGGCACCGUGCUGCCGCCAUGCUCCCAGGGCAGCAUCUGCCUUCCACGGCUGUGCUUGGAACUGUAGUGCUGGUCGUUGUUGGCACAUCUGCGCCUUGGCCAAGGAAGUUAUCUAUGUCCGUGUAGUCCUUUGUAGUCAGACAGAUGCUUCGUGGACUGUGCCUCACACAUGGCCCUGCAGGCUCCAUGUCAGCGUGUCCCACUAUUCAUGUCCCAUCUCUGUGCAUCCUGACUGCGCACAUCCCAUCUCCUCUUGCGGUCGCACUAGUGUGGAAUUCUCGGGUGUCAAGG
B8: ENSMUSG00000061578.113|Ksr2|98:102;184:189;252:256 (ssRNA)
RNA: GGGAGUUCUACAGUCCGACGAUCGCUUCGAUAUCCGCAUGCUACUCCCAUUUUGUAAGAACACUGUUCUAACUCACCUCAUGCCCACGCUACCCUGGGCAACUGGAGAACACCAUAGCGUUUCAGCUGAUGUGACAUUUGCACACACCUUUACCAGUUCACCAUCAUUCAUGGCUUCCCCCAAAGUCCCGAGUCCUGAGAACCGGGGCUGUGGCAAGAGAGUUCUGCACACAUCUCUCUGUGGGGCUAGCAAUGCCGGGGUUAAGUUCUCCCUCGGUGAUGGAGACGGUCCUGGCAUACCAUGCUCUUGCGGUCGCACUAGUGUGGAAUUCUCGGGUGUCAAGG
B9: ENSMUSG00000034801.54|Sos2 (ssRNA)
RNA: GGGAGUUCUACAGUCCGACGAUCGCUUCGAUAUCCGCAUGCUAUCAAUGACCUUGGCCAUAUGUAGUCAUUGACACUGGAAUAGUAUUUGUAAAGGUUUUUAAUUUAUUCAAAAAGACAUAGUAUUUUAGUACUUUUUACAGAAAUGCUACUGAUUAAAUAAGCUCUUAAGAAUUAGUAAACUUGUUGGAUGGCAGUGGCCCACAGCUGUAAUCCCAGCACCCUGGUUGCAGGGGCAGGUGGGCUUCAGGGUUUGAGAGCAGCCUGGUCUACAGAGCAAGUCCCAGGACAGCCAGGGCUACACCUCUUGCGGUCGCACUAGUGUGGAAUUCUCGGGUGUCAAGG
B10: ENSMUSG00000090935.235|Synj2bp (ssRNA)
RNA: GGGAGUUCUACAGUCCGACGAUCGCUUCGAUAUCCGCAUGCUAGGGGACUAGGGGAUCAUAUUCCCUCAUAUAUAAUCAAGACUCAUAUUGAAAAAUGAGUUCUGGAUUGUAAAGAGAACUUACUUUUUCCACUUGCCUGUAAGUCUUUGUCCACAAGUUAAAAACAUACACAGUGCUAAGGAAUGAUCAUAACUGAAACAUUUCAAGAACUAUUAGCAGAGCAUGUAUAUUGAGGAUGGGGAAGUUAGCUUUAAAAGAGAAUGCUCAGUCAGUGACAUUAGGAAAAUAAUGACUGAAGCAAUCUCUUGCGGUCGCACUAGUGUGGAAUUCUCGGGUGUCAAGG

This is an account of results in publication PMC12864922, “TDP-43 directly inhibits mRNA accumulation in neurites through modulation of mRNA stability”.

In all, about 9,900 sequences were measured (“r (bound/input frequency ratio)”: median about 0.7, highest 2% from about 6.5 on). This excerpt belongs to a sample that is enriched for the highest values.

TDP-43, sequence (Q13148 whole entry): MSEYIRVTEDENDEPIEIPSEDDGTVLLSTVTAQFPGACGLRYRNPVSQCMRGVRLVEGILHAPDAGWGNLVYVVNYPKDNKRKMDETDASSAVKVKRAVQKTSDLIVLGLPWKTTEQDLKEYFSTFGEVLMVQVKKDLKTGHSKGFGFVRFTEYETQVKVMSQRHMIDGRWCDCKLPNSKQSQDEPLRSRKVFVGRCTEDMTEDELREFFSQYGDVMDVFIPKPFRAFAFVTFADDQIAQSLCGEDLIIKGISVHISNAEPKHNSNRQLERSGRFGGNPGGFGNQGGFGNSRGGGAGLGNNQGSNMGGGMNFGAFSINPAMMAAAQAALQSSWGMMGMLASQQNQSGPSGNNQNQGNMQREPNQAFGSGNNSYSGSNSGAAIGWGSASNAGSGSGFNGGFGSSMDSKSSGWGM

The target of the assay is TDP-43 (Homo sapiens, UniProt Q13148 1-414). Nature of the assay: RNA Bind-n-Seq with designed 260-mer pool; 25 mM Tris-HCl, 150 mM KCl, 3 mM MgCl2, BSA (printed 500 mg/mL), 20 units/mL SUPERase IN; pH not stated; 500 nM RNA pool, 1 h, 4 C; TDP-43 5, 50, 500 nM; high values mean tight binding. Particulars: protein: recombinant; tags: SBP (GST cleaved off with PreScission; pGEX-GST-SBP). Put shortly:
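Duplicate measurements used two independent batches of recombinant SBP-tagged TDP-43, which was captured on streptavidin beads at 5, 50 or 500 nM. The beads were incubated with 500 nM of an in vitro-transcribed 260-nt 3′ UTR oligo pool for 1 h at 4 °C in 25 mM Tris-HCl, 150 mM KCl, 3 mM MgCl2, BSA and SUPERase IN. After washing, biotin elution, reverse transcription, PCR amplification and sequencing, binding was expressed as R: each oligo's normalized read abundance in the bound sample over its abundance in input.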
As for B1, the binding signal is 2.07 R (bound/input frequency ratio).
The value for B2 was 0.458 R (bound/input frequency ratio); that for B3 was 0.881 R (bound/input frequency ratio); that for B4 was 1.57 R (bound/input frequency ratio).
Regarding B5, the binding signal is 0.533 R (bound/input frequency ratio).
As for B6, the figure is 0.716 R (bound/input frequency ratio); as for B7, 1.62 R (bound/input frequency ratio); as for B8, 0.484 R (bound/input frequency ratio).
The value for B9 was 0.356 R (bound/input frequency ratio); that for B10 was 0.157 R (bound/input frequency ratio).
